Most compounds without a hit are left out; they make up all but 11% or so of the library.
G9a block – blocks human histone lysine methyltransferase G9a | Potency, µM (series often up to 102 µM), for inactives: top-dose activity, negative = inhibition, hits mostly inhibitors | Q96KQ7 | G9a H3K9 monomethylation, AlphaScreen, 2 h | 8.8% of 350,000 active | AID 504332; also: % is scaled to controls: 0 for no effect and ±100 for the full control effect; nearly all actives have a fitted effect of over 75% in size
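AlphaScreen read-out: biotin-H3K9 peptide (500 nM) methylation by 20 nM enzyme with 20 uM SAM, 2 h at room temperature after 15 min compound preincubation; anti-monomethyl H3K9 antibody plus donor/acceptor beads, 10 min dark.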
JMJD2A Tudor inh – inhibitors of human JMJD2A Tudor domain; AlphaScreen JMJD2A-Tudor / H3K4me3 peptide binding; Potency, µM (series often up to 114 µM), inactives show at the highest dose activity change, negative = inhibition, usual class: inhibitors; O75164; 4.4% of 390,000 active; also: % is scaled to controls: 0 for no effect and ±100 for the full control effect; nearly all actives have a fitted effect of over 50% in size
L3MBTL1 block – L3MBTL1 (human) inhibition; AID 485360; Q9Y468; 0.66% of 230,000 active; AlphaScreen L3MBTL1–H3K9me1 peptide binding; Potency, µM (top dose mostly 57.1 µM), for the others: at the top dose activity, negative = inhibition, actives largely listed as inhibitors; also: % is scaled to controls: 0 for no effect and ±100 for the full control effect; nearly all actives have a fitted effect of over 60% in size
Target sequence (Q9Y468 whole entry, looked up): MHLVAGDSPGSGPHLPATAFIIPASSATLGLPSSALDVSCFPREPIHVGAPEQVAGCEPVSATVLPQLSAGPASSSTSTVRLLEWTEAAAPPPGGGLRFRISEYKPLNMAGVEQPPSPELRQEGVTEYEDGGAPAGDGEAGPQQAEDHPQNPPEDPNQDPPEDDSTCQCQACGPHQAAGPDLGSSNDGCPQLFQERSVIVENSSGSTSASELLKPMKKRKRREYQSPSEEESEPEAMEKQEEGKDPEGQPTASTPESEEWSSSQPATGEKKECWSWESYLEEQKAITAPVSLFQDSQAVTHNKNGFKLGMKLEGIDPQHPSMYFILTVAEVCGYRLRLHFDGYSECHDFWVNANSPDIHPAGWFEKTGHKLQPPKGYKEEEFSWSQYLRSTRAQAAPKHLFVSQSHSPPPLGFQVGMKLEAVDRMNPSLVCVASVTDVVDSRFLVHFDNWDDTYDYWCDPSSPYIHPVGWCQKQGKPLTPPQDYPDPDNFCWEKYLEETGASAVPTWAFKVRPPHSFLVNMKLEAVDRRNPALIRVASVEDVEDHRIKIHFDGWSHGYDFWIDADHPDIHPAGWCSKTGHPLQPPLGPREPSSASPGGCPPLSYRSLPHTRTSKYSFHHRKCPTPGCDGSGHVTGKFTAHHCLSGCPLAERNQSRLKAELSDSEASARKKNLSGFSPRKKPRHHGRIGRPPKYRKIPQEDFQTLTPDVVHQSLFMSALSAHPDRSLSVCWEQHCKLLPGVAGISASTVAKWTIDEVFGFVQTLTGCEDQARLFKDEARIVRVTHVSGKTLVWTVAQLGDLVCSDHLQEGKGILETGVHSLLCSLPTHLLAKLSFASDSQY
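AlphaScreen assay: L3MBTL1 (50 nM final) was preincubated 30 min at room temperature with biotinylated H3(1-15)K9me1 peptide (75 nM final), then 30 min with library compounds; streptavidin donor and nickel chelate acceptor beads (10 ug/mL final) added, 30 min dark.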
HP1b binding inh – HP1-beta chromodomain-methylated histone interaction inhibition. P83916. Potency, µM (titrated, usually from 114 µM), for inactives: top-dose activity change, negative = inhibition, hits mostly inhibitors. AlphaScreen HP1-beta / biotin-H3K9me3 peptide binding. AID 540317. 0.56% of 390,000 active; also: nearly all actives have a fitted effect of over 70% in size
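AlphaScreen: HP1-beta (50 nM) preformed 30 min with biotin-H3(1-18)K9me3 peptide (50 nM) in PBS pH 7.4, 0.01% Tween-20. Compound added for 30 min at RT, then streptavidin donor/nickel chelate acceptor beads (10 ug/mL) for 30 min.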
BAZ2B block – BAZ2B (human) inhibition; 4.4% of 360,000 active; Q9UIF8; AID 504333; Potency, µM (titrated, usually from 114 µM), for the others: at the highest dose activity change, negative = inhibition, hits mostly inhibitors; AlphaScreen BAZ2B-H3K14Ac peptide displacement; also: % is scaled to controls: 0 for no effect and ±100 for the full control effect; nearly all actives have a fitted effect of over 60% in size
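AlphaScreen displacement of biotin-H3(5-23)K14Ac peptide (50 nM final) from BAZ2B (50 nM final) in PBS pH 7.4, 0.01% Tween-20; complex preformed 30 min RT, then compounds (top 110 uM) 30 min RT, beads 20 min dark.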
The depositor's hits bear a star; ? = inconclusive; / = not tested or not shown; ! = not active in a repeat; [ ] = another dose, or the depositor's remark. Calls follow the shape of the dose curve; as a rule, active = well fitted inhibition curve with a large enough effect; inconclusive = small, poorly fitted or top-dose-only effect; inactive = no such curve, though single readings can be large or run the other way. Potency is read from the fitted curve at half-maximal effect.

SMILES	G9a block	JMJD2A Tudor inh	L3MBTL1 block	HP1b binding inh	BAZ2B block
Cc1cccc(N=N/C(=C\O)C(=O)c2ccc(Br)cc2)c1	11µM*	?	?	-9%	?
CCOc1cccc(C(=O)Nc2ccc(N3CCCC3)cc2)c1	3.5µM*	?	-16%	-10%	-32%
O=C(NCc1ccco1)c1ccc2c(c1)N(Cc1ccccc1)C(=O)CS2	6%[12.7 µM]	-31%	/	-12%	?
CC1CC2=C(NC(=S)NC2c2ccccc2F)/C(=C/c2ccccc2F)C1 (centres undefined)	18µM*	?	-16%	-8%	?
Cc1cc([N+](=O)[O-])ccc1N=Nc1c(N)[nH]n(-c2ccccc2)c1=O	?	-34%	-16%	?	-32%
c1ccc(-n2ncc3c(NCCN4CCCCC4)ncnc32)cc1	45µM*	4%	1%	36%	?
Cc1ccc(C(C)C)c(OCCCNCc2cccnc2)c1	50µM*	-7%	0%	30%	-34%
CCCCC(=O)NC(=S)Nc1cccc(NC(=O)CC)c1	41%[0.0925 µM]	-21%	6%	16%	3%
NS(=O)(=O)c1ccc2c(c1)C1C=CCC1C(C1CC=CCC1)N2 (centres undefined)	?	?	/	-20%	50µM*
CCN(CC(=O)Nc1c(C(=O)OC)[nH]c2ccc(Cl)cc12)c1ccc2c(c1)OCO2	28µM*	56µM*	-18%	?	40µM*
COc1ccc(C(=O)CN2CCN(c3cc(C)nc4ccccc34)CC2)cc1	13µM*	-17%	-10%	37%	-12%
CC(C)OC(=O)c1cc(=O)[nH]c2ccccc12	-2%	-14%	-1%	15%	3%
Cc1cc(-c2nnc(-c3ccccc3)c(-c3ccccc3)n2)c(C)o1	16µM*	?	-11%	-20%	?
COc1ccc(NC(=O)C2CCCN(S(=O)(=O)c3ccc4[nH]c(=O)ccc4c3)C2)cc1 (centres undefined)	13%	-7%	1%	68%	2%
COc1ccc(CCNC(=O)CSc2ccccc2)cc1OC	-28%[59 µM]	-10%	-4%	12%	-14%
CCOc1cc(CNCc2ccc3c(c2)OCO3)ccc1OC	9%[59 µM]	-11%	-2%	46%	-26%
COc1ccc(C(=O)NC(=S)NNC(=O)COc2ccccc2)cc1	/	-31%	18%	?	13%
O=C(CSc1nnc(-c2ccccn2)o1)Nc1ccccc1C(F)(F)F	71µM*	-18%	/	5%	50µM*
Cc1cc(C)c(C)c(N=Nc2nc3ccccc3n2C)c1C	11µM*	11µM*	?	13µM*	7.9µM*
Cc1cc(CNC(=O)CC2C(=O)NCCN2Cc2ccc(-c3ccccc3)cc2)nn1C (centres undefined)	-23%	-13%	-6%	39%	-38%
CCc1oc(C(=O)O)cc1CN(CC)CC	-27%[59 µM]	32µM*	/	-2%	-19%
O=C(Cc1ccc(S(=O)(=O)N2CCOCC2)s1)Nc1ccc(N2CCOCC2)cc1	?	-27%[57.1 µM]	-4%	-7%	/
CCC1(CC)C(=O)C2=C3C1[C@H](C(=O)OC)CC(C(=O)OC)C[C@H]3[C@H]1C(=O)N(C)C(=O)[C@H]1[C@H]2C (some centres undefined)	/	-17%	/	23%	/
CN(C)c1ccc(NC(=O)COC(=O)Cn2nnc3ccccc32)cc1	40µM*	-27%	?	-6%	-36%
CCC(=O)Nc1ccc2nc3c(=O)[nH]c(=S)[nH]c3nc2c1	32µM*	56µM*	/	?	50µM*
SMILES	G9a block	JMJD2A Tudor inh	L3MBTL1 block	HP1b binding inh	BAZ2B block
CN(C)CCC(=O)c1cccc(Br)c1	2µM*	-22%	-11%	?	-22%
CCc1ccc(S(=O)(=O)c2nnn3c2nc(NCc2cccs2)c2sccc23)cc1	-31%[59 µM]	-19%	/	18%	?
Cc1cccc(N2CCN(C(=O)CCS(=O)(=O)c3ccc4c(c3)CC(=O)N4C)CC2C)c1 (centres undefined)	?	3%	/	20%	-3%
Nc1ccc(/C=C/C(=O)c2ccco2)cc1	0%[59 µM]	-10%	-9%	37%	2%
CCOC(=O)C1CCN(CC(=O)Nc2cc(S(=O)(=O)N3CCCCC3)ccc2Cl)CC1	1%	-12%	-6%	20%	-6%
COc1ccc(NS(=O)(=O)c2ccccc2C(=O)O)cc1	/	-11%	/	/	/
Cc1cccc(C)c1NC(=S)NCc1ccncc1	34%	11%	6%	22%	24%
COc1ccc(CNC(=O)C2=CCN(S(=O)(=O)c3ccc(C)cc3)CC2)cc1	45µM*	-8%	/	24%	5%
CN(/N=C/c1ccc2c(c1)OCO2)c1ccccc1	10µM*	?	-29%	-31%	28µM*
CCOc1ccccc1NC(=O)c1nc(SC(C)C)ncc1Cl	56%[59 µM]	9%	/	50%	27%
Cc1cccc(N2CCN(C(=O)Cn3c(=O)c4cccn4c4ccc(F)cc43)CC2C)c1 (centres undefined)	-17%[59 µM]	-16%	/	49%	17%
CN(C(=O)Cc1c(C(=O)O)n(C)c2ccccc12)c1ccc(F)cc1	-42%	-14%	/	20%	3%
Cc1ccc(/C=C/C(=O)Nc2cc(S(N)(=O)=O)ccc2O)cc1	8.9µM*	-24%	6%	?	-31%
O=[N+]([O-])c1ccccc1CNC1CCCCCC1	22µM*	50µM*	-4%	?	?
COc1ccc(-c2nnc(SCC(=O)NC3CCCC3)n2C)cc1	?	9%	/	32%	-2%
CC(=O)Nc1ccc(S(=O)(=O)N2CCN(Cc3ccccc3[N+](=O)[O-])CC2)cc1	?	-29%	/	11%	-32%
Cc1ccc2nc(-c3ccc(N4CCOCC4)cc3)c(Nc3ccccc3C)n2c1	13µM*	14µM*	/	?	10µM*
Cc1ccc(CN2CCC(C(=O)NCCC(C)C)CC2)o1	32µM*	45µM*	-2%	?	?
COc1cc(CNc2ccc(N3CCCCC3)cc2)ccc1OCC(=O)NC(C)(C)C	14µM*	45µM*	?	?	32µM*
CCCOc1ccc(N2C(=O)CC(SC(=NCC)NCC)C2=O)cc1 (centres undefined)	-13%[59 µM]	-4%	4%	27%	9%

High-throughput results (PubChem BioAssay)
